The source holds several records for some structures; these can differ, active in one and inactive in another. The source made the active and inactive calls. How the source made its calls: active means hit-call score of the fitted dose curve at least 0.9, where 1 is the maximum; inactive means score below 0.9.
Test: ATG_TGFb_CIS: Attagene CIS-FACTORIAL HepG2 Assay for human Transforming Growth Factor (TGF) (AID 2282967)
Details: HepG2 Attagene CIS TGFb reporter, mRNA transcription; actives raise or lower the signal
Experimental: ATG_CIS is a cell-based, multiplexed-readout assay that uses HepG2, a human liver cell line, with measurements taken at 24 hours after chemical dosing in a 24-well plate.ATG_TGFb_CIS is one of 52 assay component(s) measured or calculated from the ATG_CIS assay. It is designed to make measurements of mRNA induction, a form of inducible reporter, as detected with fluorescence intensity signals by Reverse transcription polymerase chain reaction (RT-PCR) and Capillary electrophoresis technology.Data from the assay component ATG_TGFb_CIS was analyzed into 1 assay endpoint. This assay endpoint, ATG_TGFb_CIS, was analyzed with bidirectional fitting relative to DMSO as the negative control and baseline of activity. Using a type of inducible reporter, measures of mRNA for gain or loss-of-signal activity can be used to understand the reporter gene at the transcription factor-level as they relate to the gene TGFB1. Furthermore, this assay endpoint can be referred to as a primary readout, because this assay has produced multiple assay endpoints where this one serves a reporter gene function. To generalize the intended target to other relatable targets, this assay endpoint is annotated to the growth factor intended target family, where the subfamily is transforming growth factor beta.
Human liver HepG2 cells are transiently transfected with multiple reporter transcription units (MRTUs) in 6-well plates using FuGene 6 reagent (Roche; 3 ml FuGene/1 mg DNA). The MRTU constructs are regulated by a cis-regulating element (promoter). […] A major difference between the CIS and TRANS system is that in CIS activities of endogenous TFs are measured, whereas the TRANS assay evaluates changes in activities of exogenous, chimeric NR-Gal4 proteins. […] At the end of 24 hour incubation, total RNA was isolated using TriZol reagent (Invitrogen). The isolated RNA is then reverse-transcribed using oligo(dT) primer and Mo-MLV reverse transcriptase (Invitrogen) with DNAse I (Ambion) treatment for 30 min. The one-tenth of the produced cDNA was amplified by PCR using Taq DNA polymerase (Invitrogen) and two reporter sequence-specific primers. The PCR products were fluorescently labeled by primer extension with 6-arboxyfluorescein (6-FAM) 5'-labeled reporter sequence-specific primer (2 min at 95 C, 20 s at 68 C and 10 min at 72 C) and these products were digested with 5U of HpaI (New England Biolabs) for 2h at 37 C. The fragments were purified using Qiaquick PCR columns (Qiagen), analyzed on an ABI 3130xL genetic analyzer (Applied Biosystems) with peak positions identified by using a set of X-rhodamine (ROX)-labeled MapMarker1000 molecular weight standards (BioVentures). The raw capillary electrophoresis data was processed using Attagraph software (Attagene).

Compound	outcome	AC50
CNC(=O)Oc1ccc(N(C)C)c(C)c1	inactive	–
Nc1ccc([N+](=O)[O-])cc1Cl	inactive	–
CCCCC(CC)COC(=O)c1c(Br)c(Br)c(Br)c(Br)c1C(=O)OCC(CC)CCCC (stereo not given)	inactive	–
Cc1ccc(O)cc1C	inactive	–
Nc1ccc(Cl)cc1	inactive	–
CC(C)(C)c1ccccc1OP(=O)(Oc1ccccc1)Oc1ccccc1	inactive	–
ClC(Cl)(Cl)c1ccccc1	inactive	–
O=C(O)C1C(C(=O)O)C2(Cl)C(Cl)=C(Cl)C1(Cl)C2(Cl)Cl (stereo not given)	inactive	–
CC(O)C#N (stereo not given)	inactive	–
Oc1ccc(I)cc1	inactive	–
Cc1c([N+](=O)[O-])cc2c(c1[N+](=O)[O-])C(C)(C)CC2(C)C	inactive	–
CC(C)(C)c1ccc(O)cc1	inactive	–
c1ccc(OP(Oc2ccccc2)Oc2ccccc2)cc1	inactive	–
CCOP(=S)(NC(C)C)Oc1ccccc1C(=O)OC(C)C (stereo not given)	inactive	–
CCCCOCCOP(=O)(OCCOCCCC)OCCOCCCC	inactive	–
C=C(C)C(=O)OCC1CO1 (stereo not given)	inactive	–
c1nc[nH]n1	inactive	–
O=C(O)CF	inactive	–
OCC1CO1 (stereo not given)	inactive	–
Cn1[nH]nnc1=S	inactive	–

Compound	outcome	AC50
CCCCOCC1CO1 (stereo not given)	inactive	–
CCC1(c2ccccc2)C(=O)N=C(O)NC1=O (stereo not given)	inactive	–
CO/N=C(/C(=O)OC)c1ccccc1COc1ccccc1C	inactive	–
Cc1cccc(N)c1	inactive	–
CCOP(=O)(O)C(N)=O	inactive	–
CCOP(=S)(OCC)SCSc1ccc(Cl)cc1	inactive	–
Nc1ccc2ccccc2c1	inactive	–
COC(N)=O	inactive	–
CC1=C(C(=O)Nc2ccccc2)S(=O)(=O)CCO1	inactive	–
CC(C)CBr	inactive	–
ClC1=C(Cl)C2(Cl)C3C(Cl)C(Cl)CC3C1(Cl)C2(Cl)Cl (stereo not given)	inactive	–
O=[N+]([O-])c1cc(Cl)ccc1Cl	inactive	–
COP(=O)(O)OC	inactive	–
COC(=O)C(F)(F)C(F)(F)OC(F)(C(F)(F)F)C(F)(F)OC(F)=C(F)F (stereo not given)	inactive	87.4 µM (active)
N#Cc1ccc(O)cc1	inactive	–
CC(C)(C)N(NC(=O)c1ccc(Cl)cc1)C(=O)c1ccccc1	inactive	–
N#Cc1c(-c2ccc(Cl)cc2)[nH]c(C(F)(F)F)c1Br	inactive	–
OCC(F)(F)OC(F)(F)C(F)(F)OC(F)(F)C(F)(F)OC(F)(F)CO	inactive	–
CCOS(=O)(=O)OCC	inactive	–

— PubChem BioAssay (EPA / NIEHS)
